In the supplement of paper PMC11150407:
The whole screen tested about 2,100 compounds, of which about 180 (8.6%) showed an effect of 50% or more. The sample as a whole holds a higher share of strong results than the screen did.

test system: MOLM1 and UCSD/AML1 (averaged); assay: cell viability relative to DMSO control (POC); higher = less growth inhibition; settings: 1 µM; 72 h
Description: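 Primary viability screen in the 3q26 EVI1-high AML cell lines MOLM1 and UCSD/AML1 (1.5e3 cells/well, 384-well), compounds at 1 uM for 72 h. ATP CellTiter-Glo read-out given as percent of viable cells over DMSO control (POC), averaged over duplicates. DMSO was the negative control and 5 uM etoposide the positive control. This mapping covers the MicroSource Spectrum and Selleck anticancer libraries (drug names).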

Question: With `C=C(C)c1cc2cc(C(C)=O)c(O)cc2o1` as the molecule, how does the cell viability read?
Answer: 104%

Question: For `C[C@@]12C(=O)OC(=O)[C@]1(C)[C@H]1CC[C@@H]2O1`, which cell viability is on record?
Answer: 101%

Question: Which cell viability does the source give for `NCC(=O)c1ccccc1` here?
Answer: 130%

Question: How did the cell viability turn out when `C=CCc1ccc(OC)cc1` was run?
Answer: 107%

Question: For `C[C@]12CC[C@H](O)C[C@H]1CC[C@@H]1[C@@H]2CC[C@]2(C)[C@@H](C3=CC(=O)OC3)[C@@H](O)C[C@]12O`, which cell viability is on record?
Answer: 99.6%

Question: With `CNC(Cc1c[nH]c2ccccc12)C(=O)O` (stereo unspecified) as the molecule, how does the cell viability read?
Answer: 102%

Question: How did the cell viability turn out when `COc1cc([C@@H]2c3cc4c(cc3[C@H](O)[C@H]3COC(=O)[C@@H]23)OCO4)cc(OC)c1OC` was run?
Answer: 12.3%

Question: `COc1cc2c(cc1OC)[C@H](C)NCC2` was tested. Which cell viability did it give?
Answer: 94.2%

Question: Which cell viability does the source give for `C/C=C/c1ccc2c(c1)OCO2` here?
Answer: 108%

Question: `C[C@]12CC[C@H](O)C[C@@H]1CC[C@@H]1[C@@H]2CC[C@]2(C)C(=O)CC[C@@H]12` was tested. Which cell viability did it give?
Answer: 98.7%

Question: How did the cell viability turn out when `O=C1C(Cl)=C(Cl)C(=O)C(Cl)=C1Cl` was run?
Answer: 114%

Question: With `C#CCN(C)[C@H](C)Cc1ccccc1` as the molecule, how does the cell viability read?
Answer: 84.3%

Question: How did the cell viability turn out when `C/C(=C\c1csc(C)n1)[C@@H]1C[C@@H]2O[C@@H]2CCC[C@H](C)[C@H](O)[C@@H](C)C(=O)C(C)(C)[C@@H](O)CC(=O)O1` [Epothilone A] was run?
Answer: 18.5%

Question: How did the cell viability turn out when `CC(=O)[O][Hg][c]1ccccc1` was run?
Answer: 1.17%

Question: `N#C/C(=C\c1cccc(O)c1)C(=O)O` [alpha-CYANO-3-HYDROXYCINNAMIC ACID] was tested. Which cell viability did it give?
Answer: 94.3%

Question: For `CNc1ccc(C(=O)CC(O)CCC(C)C2OC(=O)CC(O)CC(=O)CC(O)CC(O)CC(O)CC(O)CC3(O)CC(O)C(C(=O)OC)C(CC(O[C@@H]4O[C@H](C)[C@@H](O)[C@H](N)[C@@H]4O)/C=C/C=C/C=C/C=C/C=C/C=C/C=C/C2C)O3)cc1.COC(=O)C1C(O)CC2(O)CC(O)CC(O)CC(O)CC(O)CC(=O)CC(O)CC(=O)OC(C(C)CCC(O)CC(=O)c3ccc(N)cc3)C(C)/C=C/C=C/C=C/C=C/C=C/C=C/C=C/C(O[C@@H]3O[C@H](C)[C@@H](O)[C@H](N)[C@@H]3O)CC1O2` (stereo partly specified), which cell viability is on record?
Answer: 93.4%

Question: Which cell viability does the source give for `C#CCOS(=O)OC1CCCCC1Oc1ccc(C(C)(C)C)cc1` (stereo unspecified) here?
Answer: 89.9%

Question: For `O=C(O)CCC1NCC2CC1CN1CCCCC21` (stereo unspecified), which cell viability is on record?
Answer: 93.6%

Question: With `C[C@@H]1CC[C@]2(NC1)O[C@H]1C[C@H]3[C@@H]4CC=C5C[C@@H](O)CC[C@]5(C)[C@H]4CC[C@]3(C)[C@H]1[C@@H]2C` as the molecule, how does the cell viability read?
Answer: 94.1%

Question: For `C[C@]12CC[C@H](O)C[C@H]1CC[C@@H]1[C@@H]2C[C@@H](O)[C@]2(C)[C@@H](C3=CC(=O)OC3)CC[C@]12O`, which cell viability is on record?
Answer: 18.7%

Question: How did the cell viability turn out when `CNC(C)C(O)c1ccccc1` (stereo unspecified) was run?
Answer: 96.1%

Question: How did the cell viability turn out when `CSc1nc(NC(C)C)nc(NC(C)C)n1` was run?
Answer: 102%

Question: For `CC(C)(N)Cc1ccccc1`, which cell viability is on record?
Answer: 110%

Question: Which cell viability does the source give for `C[N+]12CC[C@@]34c5ccccc5N5C(=O)C[C@@H]6OCC=C(C1)[C@H](C[C@@H]32)[C@@H]6[C@H]54` (stereo partly specified) here?
Answer: 102%

Question: `CC(=O)CC1CCCCN1` (stereo unspecified) was tested. Which cell viability did it give?
Answer: 102%

Question: With `C/C=C(/C)C(=O)O[C@H]1CC[C@@]2(C)[C@@H]3CC[C@H]4[C@]5(O)C[C@H](O)[C@@]6(O)[C@@H](CN7C[C@@H](C)CC[C@H]7[C@@]6(C)O)[C@]5(O)C[C@@]42O[C@]13O` as the molecule, how does the cell viability read?
Answer: 94.9%

Question: How did the cell viability turn out when `S=C=NCc1ccccc1` was run?
Answer: 95.3%

Question: Which cell viability does the source give for `N#C/C(=C\c1ccc(O)cc1)C(=O)O` [alpha-CYANO-4-HYDROXYCINNAMIC ACID] here?
Answer: 113%

Question: `CC1=CCCC2C1(C)CCC(C)C2(C)CC/C(C)=C/Cn1c[n+](C)c2c(N)ncnc21` (stereo unspecified) [AGELASINE (stereochemistry of diterpene unknown)] was tested. Which cell viability did it give?
Answer: 109%

Question: With `COc1cc([C@@H]2c3cc4c(cc3[C@H](O)[C@H]3COC(=O)[C@H]23)OCO4)cc(OC)c1OC` as the molecule, how does the cell viability read?
Answer: 6.17%

Question: With `c1cncc([C@@H]2CCCCN2)c1` as the molecule, how does the cell viability read?
Answer: 107%

Question: With `CC(=O)O[C@H]1C[C@@H]2CC[C@@H]3[C@H](CC[C@@]4(C)[C@H]3C[C@H]([N+]3(C)CCCCC3)[C@@H]4OC(C)=O)[C@@]2(C)C[C@@H]1[N+]1(C)CCCCC1` as the molecule, how does the cell viability read?
Answer: 88.6%

Question: With `CN(C)C(=S)SSC(=S)N(C)C` as the molecule, how does the cell viability read?
Answer: 1.29%

Question: `C[C@]12CC[C@H]3[C@@H](CCC4=CC(=O)CC[C@@]43C)[C@@H]1CC[C@@H]2O` was tested. Which cell viability did it give?
Answer: 103%

Question: Which cell viability does the source give for `COC[C@]12CN(C=O)[C@@H]3[C@@H]4[C@H](OC)[C@H]1[C@@]3([C@@H](OC)C[C@H]2O)[C@@H]1C[C@@]2(O)[C@H](OC(=O)c3ccccc3)[C@@H]1[C@]4(OC(C)=O)[C@@H](O)[C@@H]2OC` here?
Answer: 111%

Question: With `CCCC(C)C1(CC)C(=O)NC(=S)NC1=O` (stereo unspecified) as the molecule, how does the cell viability read?
Answer: 96.6%

Question: Which cell viability does the source give for `CC[C@@H](CO)NC(=O)[C@@H]1C=C2c3cccc4[nH]cc(c34)C[C@H]2N(C)C1` here?
Answer: 98%

Question: Which cell viability does the source give for `C=CCC1(C(C)CCC)C(=O)NC(=S)NC1=O` (stereo unspecified) here?
Answer: 89.9%

Question: Which cell viability does the source give for `C/C(=C\c1csc(C)n1)[C@@H]1C[C@@H]2O[C@]2(C)CCC[C@H](C)[C@H](O)[C@@H](C)C(=O)C(C)(C)[C@@H](O)CC(=O)O1` [Epothilone B (EPO906)] here?
Answer: 13.4%

Question: Which cell viability does the source give for `COC(=O)C1=CCCN(C)C1` here?
Answer: 98.5%

Question: For `COc1ccc(CCN2CCC(Nc3nc4ccccc4n3Cc3ccc(F)cc3)CC2)cc1`, which cell viability is on record?
Answer: 95.2%

Question: `COc1cc2c(cc1OC)[C@@H]1C(=O)c3ccc(OC)c(CC=C(C)C)c3O[C@@H]1CO2` was tested. Which cell viability did it give?
Answer: 103%

Question: How did the cell viability turn out when `CC1=CC(=O)c2c(O)cccc2C1=O` was run?
Answer: 74.6%

Question: For `CC1(C)C(=O)[C@@H]2O[C@@H]2[C@@]2(C)C1C[C@@H](O)[C@]1(C)C2CC[C@@]2(C)[C@H](c3ccoc3)OC(=O)C3OC321` (stereo partly drawn) [1,2alpha-EPOXYDEACETOXYDIHYDROGEDUNIN], which cell viability is on record?
Answer: 91.4%

Question: With `CC1(C)C2CC(=O)[C@]3(C)C(CC[C@@]4(C)[C@H](c5ccoc5)OC(=O)[C@H]5O[C@]543)[C@@]2(C)C(=O)C[C@H]1O` (stereo partly specified) as the molecule, how does the cell viability read?
Answer: 87.6%

Question: With `O=C1CCC[C@@H]2[C@H]3C[C@@H](CN12)[C@@H]1CCCCN1C3.[O-][Cl+3]([O-])([O-])O` as the molecule, how does the cell viability read?
Answer: 95.6%
